What all share (assay): DAPPL (digital affinity profiling via proximity ligation, sequencing); 10 mM Tris-HCl pH 7.5, 50 mM NaCl, 1 mM DTT, 4% glycerol, room temperature, 30 min; GST-TFs on glutathione beads, 16-mer random dsDNA library, 0.1% formaldehyde crosslink after washing; high values mean tight binding
One experiment addresses T1, FEV (Homo sapiens, UniProt Q99581 1-238).
T1 sequence: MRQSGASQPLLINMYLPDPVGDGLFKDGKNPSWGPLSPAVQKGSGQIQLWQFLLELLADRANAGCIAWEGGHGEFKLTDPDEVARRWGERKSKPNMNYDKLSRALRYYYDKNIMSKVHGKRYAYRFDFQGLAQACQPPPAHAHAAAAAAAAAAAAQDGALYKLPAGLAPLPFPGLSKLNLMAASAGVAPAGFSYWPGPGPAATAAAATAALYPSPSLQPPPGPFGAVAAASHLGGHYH
The conditions noted are these: protein: recombinant; tags: N-terminal GST; dsDNA, one strand shown. In a few lines: (§1)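 Binding signal is defined as a hexamer's read frequency for one factor over its frequency for the tag-only sample. To obtain reads, GST-fused human transcription factors were expressed in yeast, captured on glutathione beads, barcoded with DNA and pooled with that sample. Pools met 200 nmole of a 16-mer random double-stranded DNA library in Tris/NaCl/DTT/glycerol buffer for 30 min at room temperature before washing, 0.1% formaldehyde crosslinking, proximity ligation (BsaI/T4 ligase, 1 h, 37 °C), PCR and Illumina NextSeq500 sequencing.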

The target in the next experiment is ETV5 (Homo sapiens, UniProt P41161 1-510). The conditions noted are these: protein: recombinant; tags: N-terminal GST; dsDNA, one strand shown. In outline: as §1
A further experiment addresses HSF1 (Homo sapiens, UniProt Q00613 1-529). The conditions noted are these: protein: recombinant; tags: N-terminal GST; chain copies: 3; dsDNA, one strand shown. In a few lines: as §1
For a further experiment, the target named is T2, SPIC (Homo sapiens, UniProt Q8N5J4 1-248).
T2 sequence: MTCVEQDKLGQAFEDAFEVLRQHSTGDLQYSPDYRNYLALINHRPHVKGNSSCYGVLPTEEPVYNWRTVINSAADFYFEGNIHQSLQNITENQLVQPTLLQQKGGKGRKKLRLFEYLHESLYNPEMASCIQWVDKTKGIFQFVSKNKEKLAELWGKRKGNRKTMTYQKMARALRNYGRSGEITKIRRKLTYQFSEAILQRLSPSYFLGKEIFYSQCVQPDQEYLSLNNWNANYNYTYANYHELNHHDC
Conditions: protein: recombinant; tags: N-terminal GST; dsDNA, one strand shown. In outline: as §1

A further experiment concerns the target ELF4 (Homo sapiens, UniProt Q99607 1-663). The conditions noted are these: protein: recombinant; tags: N-terminal GST; dsDNA, one strand shown. In a few lines: as §1
The target of the next experiment is T3, ELK4 (Homo sapiens, UniProt P28324-2 1-405).
T3 sequence: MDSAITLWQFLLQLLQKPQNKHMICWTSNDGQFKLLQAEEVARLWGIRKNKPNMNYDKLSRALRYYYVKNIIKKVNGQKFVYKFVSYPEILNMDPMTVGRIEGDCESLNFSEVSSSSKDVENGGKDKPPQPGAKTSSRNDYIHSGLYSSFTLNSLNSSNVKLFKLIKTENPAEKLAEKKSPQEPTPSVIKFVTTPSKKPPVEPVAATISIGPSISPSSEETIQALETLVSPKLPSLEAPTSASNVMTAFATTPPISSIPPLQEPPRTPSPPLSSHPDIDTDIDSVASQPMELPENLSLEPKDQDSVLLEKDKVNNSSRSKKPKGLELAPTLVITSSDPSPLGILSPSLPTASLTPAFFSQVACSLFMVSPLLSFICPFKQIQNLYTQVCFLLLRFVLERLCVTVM
The conditions noted are these: protein: recombinant; tags: N-terminal GST; dsDNA, one strand shown. In outline:
as §1

Another experiment concerns the target T4, ETV2 (Homo sapiens, UniProt O00321 1-342).
T4 sequence: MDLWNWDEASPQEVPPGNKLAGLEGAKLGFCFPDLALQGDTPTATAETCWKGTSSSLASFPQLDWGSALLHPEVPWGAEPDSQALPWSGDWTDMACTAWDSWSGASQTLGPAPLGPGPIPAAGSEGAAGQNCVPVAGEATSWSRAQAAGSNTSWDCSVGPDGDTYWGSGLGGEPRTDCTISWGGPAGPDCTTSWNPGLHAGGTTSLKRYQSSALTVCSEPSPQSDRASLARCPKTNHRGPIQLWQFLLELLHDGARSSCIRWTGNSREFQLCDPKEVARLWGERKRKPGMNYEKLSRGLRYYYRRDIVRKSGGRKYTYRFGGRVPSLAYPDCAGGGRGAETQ
The conditions noted are these: protein: recombinant; tags: N-terminal GST; dsDNA, one strand shown. In outline: as §1

For a further experiment, the target named is T5, ELF3 (Homo sapiens, UniProt P78545 1-371).
T5 sequence: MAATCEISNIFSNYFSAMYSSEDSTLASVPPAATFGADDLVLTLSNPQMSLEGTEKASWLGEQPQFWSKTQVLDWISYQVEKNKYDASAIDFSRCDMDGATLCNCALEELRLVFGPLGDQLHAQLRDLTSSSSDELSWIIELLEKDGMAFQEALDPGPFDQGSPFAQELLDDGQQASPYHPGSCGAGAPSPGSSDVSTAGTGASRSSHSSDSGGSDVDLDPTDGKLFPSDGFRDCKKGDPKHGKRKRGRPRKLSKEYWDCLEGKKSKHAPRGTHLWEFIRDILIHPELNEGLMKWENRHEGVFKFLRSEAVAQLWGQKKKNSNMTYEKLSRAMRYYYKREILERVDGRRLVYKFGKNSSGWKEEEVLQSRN
The conditions noted are these: protein: recombinant; tags: N-terminal GST; dsDNA, one strand shown. In a few lines:
as §1

The target of another experiment is CRX (Homo sapiens, UniProt O43186 1-299). The conditions noted are these: protein: recombinant; tags: N-terminal GST; dsDNA, one strand shown. In a few lines:
as §1

Another experiment has as its target ETV1 (Homo sapiens, UniProt P50549 1-477). The conditions noted are these: protein: recombinant; tags: N-terminal GST; dsDNA, one strand shown. In outline:
as §1

The target in another experiment is T6, ERF (Homo sapiens, UniProt P50548 1-548).
T6 sequence: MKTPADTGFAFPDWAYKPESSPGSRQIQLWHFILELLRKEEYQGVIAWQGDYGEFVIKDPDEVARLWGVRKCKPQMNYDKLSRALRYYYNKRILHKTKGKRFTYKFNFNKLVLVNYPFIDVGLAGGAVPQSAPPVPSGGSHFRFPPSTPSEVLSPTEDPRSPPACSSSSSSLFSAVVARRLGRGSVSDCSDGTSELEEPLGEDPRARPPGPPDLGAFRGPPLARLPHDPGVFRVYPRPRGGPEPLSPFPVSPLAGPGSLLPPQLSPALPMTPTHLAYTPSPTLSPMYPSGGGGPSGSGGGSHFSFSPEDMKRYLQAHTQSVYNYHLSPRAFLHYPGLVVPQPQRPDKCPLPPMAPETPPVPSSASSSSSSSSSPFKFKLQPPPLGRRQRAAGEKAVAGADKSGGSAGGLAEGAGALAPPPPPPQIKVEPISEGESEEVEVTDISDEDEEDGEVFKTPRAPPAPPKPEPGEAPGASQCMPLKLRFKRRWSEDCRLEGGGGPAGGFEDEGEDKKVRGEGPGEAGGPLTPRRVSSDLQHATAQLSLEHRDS
The conditions noted are these: protein: recombinant; tags: N-terminal GST; dsDNA, one strand shown. In outline:
as §1

A further experiment addresses T7, ETV3L (Homo sapiens, UniProt Q6ZN32 1-361).
T7 sequence: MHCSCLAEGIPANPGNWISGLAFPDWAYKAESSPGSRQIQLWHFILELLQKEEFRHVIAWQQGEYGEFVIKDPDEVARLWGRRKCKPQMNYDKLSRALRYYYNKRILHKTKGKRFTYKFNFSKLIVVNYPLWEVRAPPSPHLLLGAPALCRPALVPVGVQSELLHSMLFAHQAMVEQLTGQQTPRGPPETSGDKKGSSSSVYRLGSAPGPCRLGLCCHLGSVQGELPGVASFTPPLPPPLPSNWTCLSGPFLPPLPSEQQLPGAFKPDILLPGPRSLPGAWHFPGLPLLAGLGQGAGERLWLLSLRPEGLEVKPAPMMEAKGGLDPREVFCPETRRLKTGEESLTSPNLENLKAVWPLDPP
The conditions noted are these: protein: recombinant; tags: N-terminal GST; dsDNA, one strand shown. In a few lines:
as §1

The target of the next experiment is T8, ETS2 (Homo sapiens, UniProt P15036 1-469).
T8 sequence: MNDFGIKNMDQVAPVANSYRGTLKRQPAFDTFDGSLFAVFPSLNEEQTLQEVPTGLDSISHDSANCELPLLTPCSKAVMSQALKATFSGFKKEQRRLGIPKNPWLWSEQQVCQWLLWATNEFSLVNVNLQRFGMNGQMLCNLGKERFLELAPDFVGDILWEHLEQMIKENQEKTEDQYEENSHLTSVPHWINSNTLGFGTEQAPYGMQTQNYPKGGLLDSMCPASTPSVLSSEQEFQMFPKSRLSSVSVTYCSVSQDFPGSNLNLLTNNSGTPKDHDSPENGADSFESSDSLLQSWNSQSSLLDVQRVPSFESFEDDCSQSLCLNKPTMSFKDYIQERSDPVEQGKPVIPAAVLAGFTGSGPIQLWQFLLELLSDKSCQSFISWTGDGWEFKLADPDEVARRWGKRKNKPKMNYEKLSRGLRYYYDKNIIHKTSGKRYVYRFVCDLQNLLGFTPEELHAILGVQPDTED
The conditions noted are these: protein: recombinant; tags: N-terminal GST; dsDNA, one strand shown. In a few lines:
as §1

A further experiment concerns the target T9, SPDEF (Homo sapiens, UniProt O95238 1-335).
T9 sequence: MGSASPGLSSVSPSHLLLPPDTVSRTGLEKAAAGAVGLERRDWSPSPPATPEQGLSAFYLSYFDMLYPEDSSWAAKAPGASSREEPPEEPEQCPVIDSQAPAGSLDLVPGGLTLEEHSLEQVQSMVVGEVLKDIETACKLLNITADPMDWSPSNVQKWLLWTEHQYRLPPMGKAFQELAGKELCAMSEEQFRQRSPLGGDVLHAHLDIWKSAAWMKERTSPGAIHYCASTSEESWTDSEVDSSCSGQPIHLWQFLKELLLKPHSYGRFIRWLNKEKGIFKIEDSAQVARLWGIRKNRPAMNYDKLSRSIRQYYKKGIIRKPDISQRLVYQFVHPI
Conditions: protein: recombinant; tags: N-terminal GST; dsDNA, one strand shown. In a few lines: as §1

The target in the next experiment is T10, ETV7 (Homo sapiens, UniProt Q9Y603 1-341).
T10 sequence: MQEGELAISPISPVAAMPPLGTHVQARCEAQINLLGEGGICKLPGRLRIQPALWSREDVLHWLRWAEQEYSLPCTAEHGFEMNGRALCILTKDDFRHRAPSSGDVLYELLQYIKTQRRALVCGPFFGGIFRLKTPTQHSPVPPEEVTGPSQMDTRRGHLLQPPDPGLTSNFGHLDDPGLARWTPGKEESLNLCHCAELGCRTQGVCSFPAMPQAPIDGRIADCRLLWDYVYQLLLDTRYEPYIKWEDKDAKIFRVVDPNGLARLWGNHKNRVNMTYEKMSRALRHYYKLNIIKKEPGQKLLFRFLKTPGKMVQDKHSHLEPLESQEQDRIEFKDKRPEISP
The conditions noted are these: protein: recombinant; tags: N-terminal GST; dsDNA, one strand shown. In outline: as §1

A further experiment deals with T11, ELF5 (Homo sapiens, UniProt Q9UKW6-2 1-255).
T11 sequence: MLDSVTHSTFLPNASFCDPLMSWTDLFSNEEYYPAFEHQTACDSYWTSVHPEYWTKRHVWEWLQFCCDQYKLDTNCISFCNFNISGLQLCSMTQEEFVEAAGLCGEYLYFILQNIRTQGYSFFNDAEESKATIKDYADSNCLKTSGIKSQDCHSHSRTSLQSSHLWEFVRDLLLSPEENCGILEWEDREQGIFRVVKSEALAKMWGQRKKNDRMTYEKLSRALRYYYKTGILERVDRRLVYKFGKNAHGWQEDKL
Conditions: protein: recombinant; tags: N-terminal GST; dsDNA, one strand shown. In a few lines: as §1

The target in a further experiment is T12, ETV3 (Homo sapiens, UniProt P41162-2 1-143).
T12 sequence: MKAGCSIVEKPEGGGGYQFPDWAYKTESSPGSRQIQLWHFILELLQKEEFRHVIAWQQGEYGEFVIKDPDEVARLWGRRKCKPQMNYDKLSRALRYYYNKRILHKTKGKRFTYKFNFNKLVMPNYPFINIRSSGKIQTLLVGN
The conditions noted are these: protein: recombinant; tags: N-terminal GST; dsDNA, one strand shown. In outline: as §1

The target of another experiment is ETV6 (Homo sapiens, UniProt P41212 1-452). Conditions: protein: recombinant; tags: N-terminal GST; dsDNA, one strand shown. In a few lines:
as §1

Sequence of HSF1 (Q00613 whole entry): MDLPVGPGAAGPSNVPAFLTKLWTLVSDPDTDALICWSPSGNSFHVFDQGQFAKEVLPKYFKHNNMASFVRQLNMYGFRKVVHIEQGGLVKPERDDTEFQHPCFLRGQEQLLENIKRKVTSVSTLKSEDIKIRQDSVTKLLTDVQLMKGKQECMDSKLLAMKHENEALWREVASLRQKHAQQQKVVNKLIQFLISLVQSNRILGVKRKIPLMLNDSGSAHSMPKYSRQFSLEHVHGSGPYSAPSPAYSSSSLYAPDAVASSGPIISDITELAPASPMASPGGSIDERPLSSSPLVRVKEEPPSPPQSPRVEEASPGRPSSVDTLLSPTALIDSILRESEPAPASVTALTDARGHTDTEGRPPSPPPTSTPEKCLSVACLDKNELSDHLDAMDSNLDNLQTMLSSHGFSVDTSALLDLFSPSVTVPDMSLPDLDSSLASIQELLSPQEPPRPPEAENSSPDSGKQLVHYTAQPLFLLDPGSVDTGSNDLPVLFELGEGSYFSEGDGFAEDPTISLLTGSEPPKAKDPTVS
Sequence of ETV1 (P50549 whole entry): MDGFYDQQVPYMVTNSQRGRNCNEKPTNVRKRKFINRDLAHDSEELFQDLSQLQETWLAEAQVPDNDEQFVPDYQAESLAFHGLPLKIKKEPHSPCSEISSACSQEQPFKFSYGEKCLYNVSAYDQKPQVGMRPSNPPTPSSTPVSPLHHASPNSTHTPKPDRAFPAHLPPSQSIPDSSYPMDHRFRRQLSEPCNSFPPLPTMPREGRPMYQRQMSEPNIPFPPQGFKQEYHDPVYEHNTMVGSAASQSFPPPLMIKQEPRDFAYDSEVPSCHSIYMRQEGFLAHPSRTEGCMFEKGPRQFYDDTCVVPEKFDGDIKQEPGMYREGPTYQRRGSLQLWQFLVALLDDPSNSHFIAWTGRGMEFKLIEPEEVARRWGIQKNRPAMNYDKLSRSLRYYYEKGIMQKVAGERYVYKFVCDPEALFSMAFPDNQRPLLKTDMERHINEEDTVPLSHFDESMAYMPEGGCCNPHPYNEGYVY
Sequence of CRX (O43186 whole entry): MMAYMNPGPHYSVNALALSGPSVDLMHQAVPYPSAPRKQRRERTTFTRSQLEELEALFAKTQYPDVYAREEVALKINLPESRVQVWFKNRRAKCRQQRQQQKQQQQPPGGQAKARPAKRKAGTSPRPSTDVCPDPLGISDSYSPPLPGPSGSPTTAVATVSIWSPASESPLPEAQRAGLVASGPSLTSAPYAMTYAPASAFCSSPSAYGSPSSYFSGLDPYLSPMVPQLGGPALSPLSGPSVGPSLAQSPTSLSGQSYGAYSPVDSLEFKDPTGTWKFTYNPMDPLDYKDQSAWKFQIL
Sequence of ETV6 (P41212 whole entry): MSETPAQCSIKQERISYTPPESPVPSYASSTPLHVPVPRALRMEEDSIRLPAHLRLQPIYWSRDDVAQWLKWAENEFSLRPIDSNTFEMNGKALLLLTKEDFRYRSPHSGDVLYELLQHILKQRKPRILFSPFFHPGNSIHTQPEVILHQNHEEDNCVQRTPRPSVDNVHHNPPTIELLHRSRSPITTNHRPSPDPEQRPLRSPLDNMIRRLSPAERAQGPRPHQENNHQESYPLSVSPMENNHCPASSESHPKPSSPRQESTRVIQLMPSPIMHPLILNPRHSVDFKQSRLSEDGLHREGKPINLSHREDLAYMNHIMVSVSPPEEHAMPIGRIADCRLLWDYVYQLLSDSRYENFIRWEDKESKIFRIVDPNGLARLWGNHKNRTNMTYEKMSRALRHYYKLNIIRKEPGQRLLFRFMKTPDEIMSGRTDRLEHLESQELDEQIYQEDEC
Sequence of ELF4 (Q99607 whole entry): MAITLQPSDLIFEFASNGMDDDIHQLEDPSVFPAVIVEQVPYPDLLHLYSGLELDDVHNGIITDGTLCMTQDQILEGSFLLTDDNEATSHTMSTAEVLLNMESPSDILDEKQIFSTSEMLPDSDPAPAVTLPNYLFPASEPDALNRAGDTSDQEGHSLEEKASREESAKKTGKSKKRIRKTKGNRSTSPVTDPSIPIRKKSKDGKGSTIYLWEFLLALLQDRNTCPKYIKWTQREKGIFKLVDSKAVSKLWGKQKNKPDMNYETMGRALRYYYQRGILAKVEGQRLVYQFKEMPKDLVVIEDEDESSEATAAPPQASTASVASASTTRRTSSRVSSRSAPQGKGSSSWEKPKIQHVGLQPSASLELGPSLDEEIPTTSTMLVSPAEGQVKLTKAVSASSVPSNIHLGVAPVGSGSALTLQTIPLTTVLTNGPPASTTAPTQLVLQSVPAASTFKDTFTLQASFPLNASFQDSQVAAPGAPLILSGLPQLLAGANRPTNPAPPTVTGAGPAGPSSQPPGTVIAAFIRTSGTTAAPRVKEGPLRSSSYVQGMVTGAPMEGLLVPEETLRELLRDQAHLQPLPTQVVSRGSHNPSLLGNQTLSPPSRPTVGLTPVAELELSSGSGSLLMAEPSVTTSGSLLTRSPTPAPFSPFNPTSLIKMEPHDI
Sequence of ETV5 (P41161 whole entry): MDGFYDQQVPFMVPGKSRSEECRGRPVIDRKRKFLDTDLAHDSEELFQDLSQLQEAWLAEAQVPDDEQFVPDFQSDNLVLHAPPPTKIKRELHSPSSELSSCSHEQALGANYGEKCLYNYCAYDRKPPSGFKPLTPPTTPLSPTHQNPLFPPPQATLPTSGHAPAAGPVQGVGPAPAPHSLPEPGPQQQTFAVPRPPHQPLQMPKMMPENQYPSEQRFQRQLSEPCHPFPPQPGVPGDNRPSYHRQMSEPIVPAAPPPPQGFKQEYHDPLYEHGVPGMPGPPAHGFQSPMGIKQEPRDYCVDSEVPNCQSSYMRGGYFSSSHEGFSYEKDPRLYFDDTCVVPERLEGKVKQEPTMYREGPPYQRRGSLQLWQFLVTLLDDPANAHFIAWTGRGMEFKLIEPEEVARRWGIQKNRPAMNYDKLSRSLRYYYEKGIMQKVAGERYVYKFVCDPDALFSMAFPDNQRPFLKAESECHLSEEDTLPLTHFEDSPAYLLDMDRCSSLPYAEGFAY

As for CAAGAT, the binding signal was 1.02 fold enrichment (6-mer frequency, TF over GST control) with FEV; 1.1 fold enrichment (6-mer frequency, TF over GST control) with ETV5; 1.18 fold enrichment (6-mer frequency, TF over GST control) with HSF1; 1.14 fold enrichment (6-mer frequency, TF over GST control) with SPIC; 1.18 fold enrichment (6-mer frequency, TF over GST control) in the experiment with ELF4; 1.11 fold enrichment (6-mer frequency, TF over GST control) with ELK4. Moreover, the binding signal is 1.09 fold enrichment (6-mer frequency, TF over GST control) with ETV2; 1.06 fold enrichment (6-mer frequency, TF over GST control) with ELF3; 1.23 fold enrichment (6-mer frequency, TF over GST control) with CRX; 1.06 fold enrichment (6-mer frequency, TF over GST control) with ETV1; 1.06 fold enrichment (6-mer frequency, TF over GST control) with ERF; 1.13 fold enrichment (6-mer frequency, TF over GST control) with ETV3L. In addition, the binding signal was 1.06 fold enrichment (6-mer frequency, TF over GST control) with ETS2; 1.26 fold enrichment (6-mer frequency, TF over GST control) with SPDEF; 1.02 fold enrichment (6-mer frequency, TF over GST control) in the experiment with ETV7; 1.01 fold enrichment (6-mer frequency, TF over GST control) with ELF5; 1.08 fold enrichment (6-mer frequency, TF over GST control) with ETV3; 1.01 fold enrichment (6-mer frequency, TF over GST control) with ETV6.

Source of the values: PMC7862700, “An all-to-all approach to the identification of sequence-specific readers for epigenetic DNA modifications on cytosine”.
